ELG1 DNA repair = blocks ELG1-dependent DNA repair in HEK293T cells; Potency, µM (titrated, usually from 46.1 µM), usual class: inhibitors; 2.3% of 330,000 active; HEK293T ELG1-luciferase reporter, luminescence, 16 h; DNA damage induced by 5-fluorouridine; also: nearly all actives have a fitted effect of over 55% in size
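Reporter activity after DNA damage by 5-fluorouridine is monitored. Compound-treated cells incubate 16 hr at 37 °C, then ONE-Glo is added for 30 min before luminescence reading.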
SW480 rereplic = induces DNA re-replication in SW480 colon adenocarcinoma cells; SW480 DNA re-replication, Hoechst DNA content imaging, 48 h; Potency, µM (titrated, usually from 46.1 µM), most hits filed as activators; 1.8% of 340,000 active; AID 624297; also: nearly all actives have a fitted effect of over 55% in size
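Image-based read-out: total Hoechst fluorescence of nuclei (405 nm excitation, 500-530 nm emission), with hits raising the fraction of high-intensity nuclei. SW480 colon cells incubated 48 hr with compounds at 37 C.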
KB-V1 MDR tox = kills drug-selected multidrug resistant KB-V1 cells | KB-V1 MDR cells viability, CellTiter-Glo, 72 h | 3.4% of 400,000 active | Potency, µM (highest dose often 46.1 µM), most hits filed as cytotoxic; also: nearly all actives have a fitted effect of over 60% in size
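KB-V1 MDR subline cells in DMEM (phenol-red free, 10% FBS) exposed to compounds in qHTS concentration series for 72 h at 37 degrees C. Viability read by CellTiter-Glo luminescence; concentration-effect curves fitted after normalization and correction.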
MCF10A rereplic = inducers of DNA re-replication in MCF 10A breast cells; Potency, µM (top dose mostly 46.1 µM), most hits filed as activators; 2.9% of 350,000 active; MCF 10A DNA re-replication, Hoechst nuclear intensity, 48 h; AID 624296; also: nearly all actives have a fitted effect of over 50% in size
KB-3-1 tox = kills parental KB-3-1 adenocarcinoma cells. KB-3-1 viability, CellTiter-Glo ATP luminescence, 72 h. 1.4% of 400,000 active. Potency, µM (titrated, usually from 46.1 µM), hits mostly cytotoxic; also: nearly all actives have a fitted effect of over 60% in size
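72 h, 37 °C compound treatment of KB-3-1 parental cells; CellTiter-Glo added, 10 min, luminescence read. Data corrected against DMSO-only plates and normalized before curve fitting.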
Large screens that a line does not name were inactive; ! = not confirmed by another sample. This is a sample that favours compounds with a hit; in the whole collection about 8.2% have one here. Calls follow the shape of the dose curve; as a rule, active = well fitted curve in the direction sought with a large enough effect; inconclusive = small, poorly fitted or top-dose-only effect, or another doubt; inactive = no such curve, though single readings can be large; an effect the other way counts as inactive or inconclusive.

CCOC(=O)c1cnc2c(OC)cccc2c1N1CC(C)CC(C)C1 (stereo unspecified)	ELG1 DNA repair inconclusive, MCF10A rereplic inconclusive
O=C(c1ccc(NS(=O)(=O)c2cccc(C(F)(F)F)c2)cc1)N1CCCC1	ELG1 DNA repair inconclusive (no result: KB-V1 MDR tox, KB-3-1 tox)
CCCC#Cc1ccc2c(c1)O[C@H](CN(C)C(=O)CC1CC1)[C@H](C)CN([C@@H](C)CO)S2(=O)=O	none (no result: ELG1 DNA repair, SW480 rereplic, MCF10A rereplic)
Cc1ccc(C23CC4CC(CC(C(=O)N(C)C)(C4)C2)C3)cc1	MCF10A rereplic inconclusive
O=C(CN1CCN(C(=O)C2CCN(C(=O)/C=C/c3ccccc3)CC2)CC1)Nc1ccccc1Cl	SW480 rereplic inconclusive
Cc1ccc(C(C[N+](=O)[O-])c2c(-c3ccccc3O)[nH][nH]c2=O)cc1 (stereo unspecified)	SW480 rereplic 15µM, KB-V1 MDR tox inconclusive, MCF10A rereplic 12µM, KB-3-1 tox inconclusive
COc1ccc(OCC(=O)N(C)CC2COc3ccccc3O2)cc1 (stereo unspecified)	MCF10A rereplic inconclusive, KB-3-1 tox inconclusive
COc1cccc(NC(=O)CN(C)C(=O)/C=C/c2cn(Cc3ccccc3)nc2-c2cccnc2)c1	ELG1 DNA repair 14.6µM, SW480 rereplic 14.6µM, MCF10A rereplic inconclusive
Cn1nccc1NC(=O)Nc1ccccc1	ELG1 DNA repair inconclusive
Cc1ccc2nc(NCC(=O)O)nc(-c3ccccc3)c2c1	none
O=C(CCN1CCOCC1)c1ccc(Br)cc1	SW480 rereplic inconclusive, MCF10A rereplic 9.2µM
CCOC(=O)c1c(S(=O)(=O)N2CCC(C(=O)NCc3ccc(F)cc3)CC2)c(C)n(C)c1C	none (no result: ELG1 DNA repair, SW480 rereplic, MCF10A rereplic)
CCOC(=O)CCC(NC(=O)c1ccc(Nc2nc3ccccc3nc2C(=O)OCC)cc1)C(=O)OCC (stereo unspecified)	KB-V1 MDR tox 9.2µM (no result: ELG1 DNA repair)
Cc1ccc(-c2cc(C(=O)NCc3cccnc3)no2)cc1	ELG1 DNA repair inconclusive, KB-V1 MDR tox 16.4µM
Cc1ccc2[nH]c(=O)c(CN(Cc3cccs3)Cc3nnnn3Cc3ccco3)cc2c1	KB-V1 MDR tox inconclusive (no result: ELG1 DNA repair, SW480 rereplic, MCF10A rereplic)
CC1=C(C(=O)Nc2ccc(CC(=O)NCc3ccc(OC(C)C)cc3)cc2)SCCO1	ELG1 DNA repair inconclusive, SW480 rereplic inconclusive, KB-V1 MDR tox inconclusive, MCF10A rereplic 0.326µM, KB-3-1 tox 0.366µM
COc1ccccc1N1CCN(C(=O)C2CCCN(S(=O)(=O)c3ccc4c(c3)oc(=O)n4C)C2)CC1 (stereo unspecified)	ELG1 DNA repair inconclusive, KB-V1 MDR tox inconclusive, KB-3-1 tox 10µM!
COc1ccc(N2CCN(C(=O)C(=O)c3cccc([N+](=O)[O-])c3)CC2)cc1	none (no result: ELG1 DNA repair, SW480 rereplic, MCF10A rereplic)
COc1ccc(-c2c(C#N)c(SCC(=O)c3cc4ccccc4oc3=O)nc(C)c2C(=O)Nc2ccccc2)cc1	ELG1 DNA repair inconclusive, SW480 rereplic 21µM, KB-V1 MDR tox inconclusive, MCF10A rereplic 5.2µM, KB-3-1 tox 18µM
CCC(C)NC(=O)CSc1nnc(-c2cc(OC)c(OC)c(OC)c2)c(-c2cc(OC)c(OC)c(OC)c2)n1 (stereo unspecified)	ELG1 DNA repair inconclusive
Cc1onc(-c2ccccc2Cl)c1C(=O)N1CCN(c2cccc(Cl)c2)CC1	ELG1 DNA repair inconclusive, SW480 rereplic 7.31µM, KB-V1 MDR tox 1.3µM, MCF10A rereplic inconclusive, KB-3-1 tox 2.31µM
CCOc1cccc(-c2nnc3n2N=C(c2cc(OC)ccc2OC)CS3)c1	ELG1 DNA repair 5.17µM
CCCc1nc2ccccc2c(C(=O)OCC(=O)Nc2cccc(S(=O)(=O)N3CCOCC3)c2)c1CC	ELG1 DNA repair 26µM, KB-V1 MDR tox inconclusive, MCF10A rereplic inconclusive, KB-3-1 tox inconclusive
COc1ccc(OCCC(=O)NCc2ccccc2)cc1	none
C/C=C/c1cccc(-c2nc(C(=O)NC3CCC3)cc3c2[C@@H](CCO)N(S(=O)C(C)(C)C)C3)c1 (stereo partly specified)	none (no result: ELG1 DNA repair, SW480 rereplic, MCF10A rereplic)
Cc1ccc(S(=O)(=O)/N=C(\N)c2ccc(Cl)cc2)cc1	ELG1 DNA repair inconclusive
CCOc1ccc(C(C)=O)cc1COc1cccnc1[N+](=O)[O-]	SW480 rereplic 21µM, KB-V1 MDR tox 12µM, MCF10A rereplic inconclusive, KB-3-1 tox inconclusive
COc1ccc(-c2c3c(=O)n(C)c(=O)n(C)c3c3n2-c2ccccc2NC3c2ccc(OC)cc2)cc1 (stereo unspecified)	none (no result: ELG1 DNA repair, SW480 rereplic, MCF10A rereplic)
Cc1nc2[nH]c(=O)n(O)c(=O)c2s1	SW480 rereplic inconclusive, KB-3-1 tox inconclusive (no result: ELG1 DNA repair)
CCOC(=O)[C@]12CCC=C1N(Cc1ccc3c(c1)OCO3)C(=O)[C@H](CC(=O)NCc1cccs1)C2	KB-V1 MDR tox inconclusive (no result: ELG1 DNA repair, SW480 rereplic, MCF10A rereplic)
CCn1c(CN2CCOCC2)nnc1SCC(=O)Nc1ccccc1Cl	none
O=c1c2sc3ccccc3c2n(Cc2ccc(F)cc2)c(=O)n1Cc1ccccc1	none (no result: ELG1 DNA repair, SW480 rereplic, MCF10A rereplic)
COc1ccccc1N1CCN(C2CCCN(Cc3cc(F)cc(F)c3)C2)CC1 (stereo unspecified)	SW480 rereplic inconclusive, MCF10A rereplic inconclusive
O=C(O)c1cc(S(=O)(=O)O)cc(Nc2c3ccccc3nc3ccccc23)c1O	ELG1 DNA repair inconclusive, SW480 rereplic 5.2µM
COc1cccc(NC(=O)CN(C)C(=O)Cc2cccc3ccccc23)c1	none
CCOc1ccc(NC(=O)c2ccc(Cn3nc(C)cc3C)o2)cc1	none
CN1CCN(C(=O)CCN2C(=O)/C(=C\c3ccccc3F)SC2=S)CC1	SW480 rereplic inconclusive, MCF10A rereplic 23µM, KB-3-1 tox inconclusive
CCc1ccc(CNC(=O)c2cccc(-n3cnc4cccnc43)c2C)cc1	none (no result: ELG1 DNA repair, SW480 rereplic, MCF10A rereplic)
Cc1ccc(S(=O)(=O)N2CCOCC2)cc1C(=O)Nc1ccncc1	none
C=CCN=C1S/C(=C\N(C)C)C(=O)N1S(=O)(=O)c1ccc(C)cc1	ELG1 DNA repair 2.1µM
CCOC(=O)C1=C(C)NC(C)=C(C(=O)OCC)C1C(=O)OCC(=O)NCc1ccccc1OC	ELG1 DNA repair 12µM
Cc1cccc(N2CCN(C(=O)Cn3cccc3C(=O)c3ccccc3)CC2)c1C	SW480 rereplic inconclusive, KB-V1 MDR tox 16.4µM, MCF10A rereplic inconclusive, KB-3-1 tox inconclusive
COc1ccc(C(CNC(=O)c2cc3c(s2)CCC(C)C3)N2CCCC2)cc1 (stereo unspecified)	ELG1 DNA repair inconclusive, SW480 rereplic inconclusive, MCF10A rereplic inconclusive, KB-3-1 tox 21µM
CC(=O)c1c(C)[nH]c(C(=O)OCc2csc(CC(=O)Nc3ccccc3C)n2)c1C	ELG1 DNA repair 13µM, SW480 rereplic inconclusive
C[C@H](O)[C@@H]1CN2CCc3c([nH]c4ccc(-c5ccc6c(c5)OCO6)cc34)[C@@H]2C[C@@H]1N(C)C(=O)Nc1cc(Cl)cc(Cl)c1	KB-V1 MDR tox inconclusive, KB-3-1 tox 13µM (no result: ELG1 DNA repair, SW480 rereplic, MCF10A rereplic)
CCOC(=O)c1cc2nc(Nc3ccc(OC)cc3)sc2s1	ELG1 DNA repair inconclusive, SW480 rereplic inconclusive, MCF10A rereplic 4.61µM
Cc1cccc(NC(=S)NNC(=O)c2ccccc2OC(F)F)c1	KB-V1 MDR tox 16µM, MCF10A rereplic inconclusive, KB-3-1 tox inconclusive
Cc1nc2nc(CNC(=O)c3cccc(F)c3)nn2c(C)c1CCC(=O)Nc1ccc(F)cc1	none (no result: ELG1 DNA repair, SW480 rereplic, MCF10A rereplic)
O=C(c1cn(Cc2ccccc2)nc1-c1cccnc1)N1CCN(Cc2ccccc2)CC1	none
